The values below come from PubChem BioAssay AID488890 (Southern Research Specialized Biocontainment Screening …, 2010).

Broadly, the inhibition is the change of the read-out against control, counted positive when it falls.

The whole screen tested about 320,000 compounds, of which about 1,300 (0.41%) were called active. Roughly 3% stayed inconclusive and do not appear here. The rule behind the calls is not given here. These entries were drawn from the full list. Potency and affinity values are given separately.

This assay is described as follows: growth inhibition of non-replicating M. tuberculosis (AID 488890).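 Note: plate controls were DMSO cells for no effect and high antibiotic wells for full effect.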 The note with it: Mycobacterium tuberculosis non-replicating, at 25 µM, stronger effect = higher value.
On to `CC(C)CN(C(=O)COC(=O)c1cccn1C)c1c(N)n(Cc2ccccc2)c(=O)[nH]c1=O`, for which the inhibition amounted to 16.9%.

For `CC(=O)Oc1ccc(/C=C2/Oc3ccccc3C2=O)cc1`, the inhibition turned out to be 36%. The value for `CCOC(=O)Oc1ccc(/C=C2\N=C(C)OC2=O)cc1` was -12.5%; that for `COc1ncnc(OC)c1S(=O)(=O)NCc1ccccc1` was -2.39%; that for `CCOc1ccc(OCc2cccc(C(=O)N/N=C/c3cccnc3)c2)cc1` was 59.6%. For the compound `CCOc1ccc(CC(=O)N/N=C/c2cccnc2)cc1`, the inhibition was -5.71%. With `Cc1[nH]n2cnnc2c(=O)c1Br`, the inhibition is -1.45%. The figure for `COc1ccc(-c2nc(NC(=O)Cn3cnnn3)sc2C)cc1` is 13.2%; for `CCOC(=O)c1c(C)[nH]c(C)c1C(=O)COC(=O)/C=C/c1ccccc1[N+](=O)[O-]` it is 46.8%.

For the compound `CCc1cc(C(=O)OCC(=O)N2CCC(c3ccccc3)=N2)sc1C`, the inhibition amounted to 65.9%. Regarding `O=C(Cc1ccccc1[N+](=O)[O-])OCC(=O)c1c[nH]c2ccccc12`, the inhibition is 4.48%.

Consider `Cc1cccc(C(=O)OCC(=O)c2c(C)[nH]c3ccccc23)c1O`, for which the inhibition came out at 3.19%. For the compound `Cc1[nH]c2ccccc2c1C(=O)COC(=O)c1ccccc1O`, the inhibition came out at 31.1%. The value for `O=C(OCC(=O)c1c[nH]c2ccccc12)c1cccc([N+](=O)[O-])c1` was -14.6%; that for `CCOC(=O)c1c(C)[nH]c(C)c1C(=O)COC(=O)c1cccs1` was 28.9%. The figure for `Cc1cc(C(=O)OCC(=O)N2CCC(c3ccccc3)=N2)ccc1[N+](=O)[O-]` is 22.1%; for `O=C(NCCCCl)C1CC(=O)N(CCc2ccc(F)cc2)C1` (stereo not drawn) it is 5.65%. The figure for `O=C(O)c1cc(N2C(=O)C3CCCCC3C2=O)ccc1NCc1cccnc1` (stereo not drawn) is 4.47%. Turning to `CCN(CC)C(=O)Cn1cc(C(=O)C(=O)NCc2cccnc2)c2ccccc21`, the inhibition is -4.61%. The value for `COc1cc(OC)cc(C(C(=O)NC2CCCCC2)N(C(=O)c2ccno2)c2ccccc2)c1` (stereo not drawn) was 8.21%; that for `Cc1ccc(CN2CC(C(=O)Nc3ncccc3C)CC2=O)cc1` (stereo not drawn) was -7.14%; that for `COc1cccc(/C=N/NC(=O)c2nnn(-c3nonc3N)c2-c2cccs2)c1` was 7.66%. The value for `COc1ccc(C(=O)COC(=O)c2ccc(OC)c(OC)c2)cc1OC` was 3.56%; that for `COc1ccc(C(=O)OCC(=O)Nc2ncc([N+](=O)[O-])s2)cc1OC` was -11.2%; that for `O=C(CSc1nc(=O)n(CCCN2CCOCC2)c2c1CCCC2)Nc1ccccc1Cl` was 11.7%. For the compound `CCOc1ccc(OCCCC(=O)NC2=NCCS2)cc1`, the inhibition turned out to be 40.7%.

`CC(C)(C)c1ccc(OCCC(=O)NC2=NCCS2)cc1`: the inhibition was 66.8%. The value for `CCC(C)n1cnc2c(=O)oc3ccccc3c21` (stereo not drawn) was -10.2%. The value for `CCn1c(C)nc2c(=O)oc3ccccc3c21` was -3.87%; that for `O=c1oc2ccccc2c2c1nnn2CCO` was 97.3%. For the compound `CN(C)CCn1nnc2c(=O)oc3ccccc3c21`, the inhibition was -13.7%.

Take `Cc1ccc(-n2nnc3c(=O)oc4ccccc4c32)cc1`: the inhibition amounted to 6.67%.

Turning to `CC(C)Cn1cnc2c(=O)oc3ccccc3c21`, the inhibition is -17.9%. In the case of `CSc1n[nH]c(/N=C/c2oc(O)c3ccccc23)n1`, the inhibition is -21.1%. The value for `O=C(CNC(=O)c1ccc(Cl)cc1)NC1CCCCC1` was -2.3%. For the compound `CN(CC(=O)Nc1ccc(N2CCOCC2)cc1)C(=O)c1cc(F)c(F)cc1Cl`, the inhibition is -5.8%. The value for `CCc1ccc(C(=O)COC(=O)CNC(=O)Cc2ccccc2)cc1` was 47.9%; that for `Cc1csc(N2CCCC2c2nc3cc(Cl)c(N4CCCCC4)cc3n2CCOCCO)n1` (stereo not drawn) was 5.44%; that for `CNCc1ccccc1OCc1ccccc1F` was 8.9%. The value for `CC(=O)Oc1ccc2nc(-c3ccco3)oc(=O)c2c1` was 42%. The value for `N#Cc1ccc(OCC(=O)Nc2nc(-c3cccnc3)cs2)cc1` was -5.75%; that for `O=C(CCCOc1ccccc1)Nc1cccnc1` was 44.6%. For the compound `O=C(COc1ccc([N+](=O)[O-])cc1)Nc1cccnc1`, the inhibition stood at 51.3%. Turning to `N#Cc1ccc(OCC(=O)Nc2ccncc2)cc1`, the inhibition was 46.2%.

For `COc1ccc(/C=N/NC(=O)c2ccc3c(c2)OCO3)c(C(=O)O)c1OC`, the inhibition is 37.5%. The value for `NS(=O)(=O)c1ccc(CCNC(=S)Nc2ccc(F)cc2)cc1` was 30%.

With `O=C(c1cccc(F)c1)N1CCN(C(=O)C2CC2)CC1`, the inhibition was 0.47%.

Take `C[C@@H]1CN([C@H](C)CO)C(=O)c2cc(NC(=O)C3CCCCC3)ccc2O[C@@H]1CN(C)Cc1ccc(C(F)(F)F)cc1`: the inhibition was 28%. The figure for `CC(=O)c1ccc(NC(=O)Cc2cccs2)cc1` is 47%; for `COC(=O)C1=C(c2ccc(F)cc2OCc2ccccc2)C[C@@H]2CC[C@H]1N2C(=O)NC1CCCCC1` it is 39.2%.

For the compound `COc1ccc(/C(C)=N/Nc2nc3ccccc3nc2C)cc1`, the inhibition was -2.93%. The value for `COc1ccc(/C(C)=N/Nc2nc3ccccc3nc2C)cc1OC` was 18.1%. The value for `N#Cc1ccc(COC(=O)c2cccnc2Cl)cc1` was 57%; that for `Cc1ccc(-c2cc(C(F)(F)F)n3ncc(C(=O)N4CCCc5ccccc54)c3n2)cc1` was 9.06%; that for `COC(=O)c1ccc(/C=C/C(=O)OCC(=O)NCc2cccs2)cc1` was 13.7%. Take `CN1CCCC(C(=O)c2ccc(Cl)cc2)C1` (stereo not drawn): the inhibition stood at 2.9%. The value for `CN1CCCC(C(=O)c2ccccc2)C1` (stereo not drawn) was -7.66%. The figure for `CN1CCC(NC(=O)c2cccs2)CC1` is -14.8%; for `CN1CC(C(=O)c2ccccc2)C(C(=O)c2ccccc2)C1` (stereo not drawn) it is 14.7%; for `CN1CC(C(=O)c2ccc(Cl)cc2)C(c2ccc(Cl)cc2Cl)C1` (stereo not drawn) it is 55.7%.

As for `CC1CN(C(=O)c2cccs2)CC(C)O1` (stereo not drawn), the inhibition is -2.97%. The value for `CC(=O)Oc1ccc(S(=O)(=O)c2ccc(OC(C)=O)cc2)cc1` was -5.93%. Take `Cc1ccc(S(=O)(=O)Nc2ccc3c(c2)C(=O)N([C@H](C)CO)C[C@H](C)[C@@H](CN(C)C(=O)Nc2ccc(C(F)(F)F)cc2)O3)cc1`: the inhibition was determined as 46.2%. With `COc1cccc(-c2nn(-c3ccccc3)cc2CN(C)Cc2ccno2)c1`, the inhibition amounted to 2.32%.

`S=c1[nH]nc(Cc2ccc(Cl)cc2)n1-c1ccc2c(c1)OCCO2`: the inhibition is -2%. The figure for `O=C(NC(=S)Nc1ccc(S(=O)(=O)Nc2nccs2)cc1)C1CC1` is 23.6%. The value for `O=C(Nc1ccc(S(=O)(=O)Nc2nccs2)cc1)C1CCCCC1` was 60.2%; that for `Cc1ccc(C(=O)NC(=S)NNC(=O)CC#N)cc1` was 39.8%; that for `Cc1ccc(C(=O)NNC(=O)c2ccc(C)cc2)cc1` was -1.12%.

For the compound `Cc1cc(C(=O)N2CCN(c3ncccn3)CC2)nn1C`, the inhibition is -1.81%. The figure for `COc1cccc(/C=C/C(=O)OCCN2C(=O)c3ccccc3C2=O)c1` is 24.5%. The value for `CC1(C)C(=O)OC(c2cccc([N+](=O)[O-])c2)C2(CCCCC2)C1=O` (stereo not drawn) was 12.6%; that for `COc1ccc(C2(CNC(=O)c3ccccc3)CCOCC2)cc1` was -1.08%. The figure for `CC(=O)c1ccc(NC(=O)c2ccccc2-c2ccccc2C(=O)O)cc1` is 78.9%; for `COC(=O)c1ccc(NC(=O)c2ccccc2-c2ccccc2C(=O)O)cc1` it is 65.6%. Turning to `COC(=O)C[C@H](NC(=O)Cn1cnc2c(SC)nc(N)nc21)C(=O)OC`, the inhibition is -10.4%.

`CC(=O)c1ccc(NC(=O)CNC2CCCCC2)cc1`: the inhibition is -1.52%. The value for `Cc1c(N=c2c(=O)c3ccccc3c2=O)c(=O)n(-c2ccccc2)n1C` was -4.23%.

With `CCC/C(O)=C1\C(=O)CC(C)(C)CC1=Nc1ccccc1O`, the inhibition was 2.5%. The value for `CC1c2[nH]c3ccccc3c2C[C@H]2C(=O)N(CCCN(C)C)CC(=O)N12` (stereo partly drawn) was -5.98%; that for `Cc1ccc(C(=O)CCNc2ccccc2)o1` was -1.75%.

Consider `Cc1ccc(C(=O)Nc2ccc(NC(=O)c3ccc(C)o3)cc2)o1`, for which the inhibition amounted to 0.92%.

As to `Cc1ccc(NC(=O)COC(=O)c2cc(=O)c3ccccc3o2)c(Br)c1`, the inhibition came to 6.59%.

Take `Cc1cc(/C=C2\SC(=S)NC2=O)c(C)n1C1CC1`: the inhibition is 43.8%.

For the compound `CCN1C(=O)C(=Cc2cc(C)n(C3CC3)c2C)C(=O)N(CC)C1=S`, the inhibition came out at 69.5%. Consider `CCCS(=O)(=O)C/C(N)=N/OC(=O)c1ccc(Cl)cc1`, for which the inhibition came out at 3.52%.

As for `COc1ccc(NC(=O)CN(C)CC(=O)Nc2ccccc2SC)cc1`, the inhibition is -4.75%. The value for `COCC(=O)Nc1nc2ccc(C)cc2s1` was 49%; that for `CCOCC(=O)Nc1nc2ccc(OCC)cc2s1` was 80%; that for `O=C(NNc1nc2c(F)cc(F)cc2s1)c1ccccc1` was -1.93%.

Consider `Cc1onc(-c2ccccc2)c1C(=O)Nc1nc(-c2cc(F)ccc2F)cs1`, for which the inhibition was -10.6%. With `Cc1ccc(C)c(-c2csc(NC(=O)c3c(C)noc3C)n2)c1`, the inhibition was -15%. Take `O=C(Nc1nc(-c2cc(F)ccc2F)cs1)C1=COCCO1`: the inhibition came out at 22.8%. As for `Cc1csc(NC(=O)c2cnccn2)n1`, the inhibition was determined as 16.7%. The figure for `O=C(Nc1nc2c(F)cc(F)cc2s1)c1ccco1` is 36.2%. The value for `CC(C)Cc1ccc(CN2CCCC(NC(=O)CCN3CCOCC3)C2)cc1` (stereo not drawn) was 34.5%; that for `CCS(=O)(=O)N1CCC(C(=O)Oc2ccc(C(=O)OC)cc2)CC1` was 4.94%; that for `Cc1cnc(NC(=O)c2ccncc2)s1` was -17.1%. The figure for `CSc1ncccc1C(=O)Nc1ncc(C)s1` is 13.3%; for `O=C(Nc1nc2ccc(F)cc2s1)Oc1ccccc1` it is 6.26%. On to `Cc1ccc2nc(NC(=O)COC(=O)c3ccccn3)sc2c1`, for which the inhibition amounted to 76.5%. The figure for `O=C(Nc1nc2ccc(F)cc2s1)c1cccs1` is 33.5%; for `Cc1ccc2nc(NC(=O)c3ccccc3F)sc2c1` it is 2.6%; for `CCc1ccc(C(=O)NNc2cc(Cl)cc(Cl)c2)cc1` it is 67.2%. The figure for `CN(C)c1ccc(NC(=O)CCCCCn2nnc3ccccc3c2=O)cc1` is 2.13%; for `O=[N+]([O-])c1cccc(-c2nnc(-c3ccccc3F)o2)c1` it is 35.9%. As for `O=[N+]([O-])c1cccc(-c2nnc(-c3ccccc3)o2)c1`, the inhibition amounted to 75.3%. The value for `Cc1ccc(C(=O)Nc2ccc(C(=O)N/N=C/c3ccc(C)o3)cc2)cc1` was 9.26%; that for `Cc1cccc(NC(=O)CCNS(=O)(=O)c2ccc(Cl)cc2)c1` was -5.22%; that for `CCOC(=O)C1(Cc2ccc(OC)cc2)CCN(C(=O)CN2CCOC2=O)CC1` was -7.21%.

Take `CN(C)S(=O)(=O)c1ccc(C(=O)OCCc2ccccc2)cc1`: the inhibition is 42.9%.

With `CN(C)S(=O)(=O)c1ccc(Oc2ccccc2)cc1`, the inhibition amounted to 27.6%. The value for `COc1cc(/C=N/Nc2ccc(Cl)c(C(=O)O)c2)ccc1OC(=O)c1ccc(F)cc1` was 52.6%; that for `O=C(NC(NNc1ccc([N+](=O)[O-])cc1)(C(F)(F)F)C(F)(F)F)c1ccc(F)cc1` was 29.8%; that for `Nc1ccc(C(=O)N/N=C2\CCCc3c2[nH]c2ccccc32)cc1` was 19.8%. The value for `CC(C)c1ccc2[nH]c3c(c2c1)CCCC3=O` was 6.88%; that for `O=C(N/N=C1\CCCc2c1[nH]c1ccc([N+](=O)[O-])cc21)c1ccncc1` was -12.5%; that for `O=C(NN=C1CCCCCC1)c1ccncc1` was 70.4%.
